About 83,000 compounds went through this panel and 20% of them were active in at least one assay; those are over-represented in the sample as a whole.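 Treatment: one concentration, 48 hours, 96-well format. Scoring: percent growth, with anything below 10 considered active.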 Unmarked numbers belong to inactive results. The source made the active and inactive calls.
Test system: MDA-MB-468 breast
Assay: NCI-60 one-dose screen, 48 h (100 = growth as untreated, 0 = no growth, -100 = all killed)
Conditions: 10 µM unless noted

**Q.** With `O=C1/C(=C/c2ccccc2F)CN(C(=O)C(Cl)Cl)C/C1=C\c1ccccc1F` as the compound, how does the growth read?
**A.** -32.4% (active)

**Q.** With `COc1ccc(/C=c2\c(=O)n(-c3ccccc3)c3nn4c(n23)=NNC42CCCCC2)cc1` as the compound, how does the growth read?
**A.** 110%

**Q.** Which growth does the source give for `CCCCCCCCCCCC1=NCCCN1CCCC` here?
**A.** 101%

**Q.** Which growth does the source give for `COc1cc(OC)c(/C=C/S(=O)(=O)Cc2ccc(OC)c(NC(=O)CCC(=O)NO)c2)c(OC)c1` here?
**A.** 40.4%

**Q.** With `CN1CC[C@@H](c2c(O)cc(O)c3c(=O)cc(-c4ccccc4Cl)oc23)[C@@H]1CO` as the compound, how does the growth read?
**A.** -44.2% (active)

**Q.** Which growth does the source give for `CC(C)NCC(O)COc1ccc(CC(N)=O)cc1` (stereo not given) here?
**A.** 102%

**Q.** For `C=CCn1c(SCC(=O)Nc2cccc(C(=O)/C=C/c3ccc(Br)cc3)c2)nc2ccccc2c1=O`, which growth is on record?
**A.** 99.6%

**Q.** For `Cc1nnc(N/N=C/c2ccc([N+](=O)[O-])o2)[nH]c1=O`, which growth is on record?
**A.** 31.2%

**Q.** With `O=C(NC(=S)N1CC=CCC1)c1ccccc1` as the compound, how does the growth read?
**A.** 121%

**Q.** How did the growth turn out when `O=C(Nc1cccc([N+](=O)[O-])c1)c1cccc(C(=O)Nc2cccc([N+](=O)[O-])c2)c1` was run?
**A.** 67.1%

**Q.** How did the growth turn out when `CC12CC3CC1C(C(=O)O2)C3C(=O)O` (stereo not given) was run?
**A.** 103%

**Q.** For `c1ccc(CCCCc2ccc3ccccc3n2)cc1`, which growth is on record?
**A.** 111%

**Q.** How did the growth turn out when `CN1CCC(=C2c3ccccc3C=Cc3ccccc32)CC1` was run?
**A.** 36%

**Q.** How did the growth turn out when `CC(C)=CCCC(C)c1ccc(C)c2c1OCN(CCCCCO)C2` (stereo not given) was run?
**A.** 90%

**Q.** With `NC(=O)c1cccc(C#CCNC[C@H]2C[C@@H](n3ccc4c(Cl)ncnc43)[C@H](O)[C@@H]2O)c1` as the compound, how does the growth read?
**A.** 95.9%

Source: PubChem BioAssay (NCI)
